Source: PubChem BioAssay AID1159580 (chemical genetic matrix, 2015)
“And” between values parts separate entries of the source, which are not always exact repeats. Equal entries are not always repeated. The campaign covered roughly 5,500 compounds. About 2,000 (36%) were called active. Another 18% or so got no clear call; they are omitted. No stated cut-off is given here; in the data, active means normalized growth mostly below about 0.91 (no sharp cut-off); inconclusive means no clear call, values can overlap the other calls; inactive means mostly above about 0.92. This is one part of the list.

Assay: chemical genetic growth profiling, strain panel (AID 1159580);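 further: tested at 20 µM; growth read once vehicle control cultures reached saturation at 30 °C; 1 = growth at the plate median or of vehicle wells; lower values mean less growth of the strain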
Details: S. cerevisiae deletion strains, growth OD

Measured: normalized growth

Oc1ccc2c(c1)OCC1(O)Cc3cc(O)c(O)cc3C21 (stereo unspecified)
inactive: locus YAL021C, strain ccr4, active compounds read low 1.03 | locus YAL026C, strain drs2, active compounds read low 1.03 | locus YAL030W, strain snc1, active compounds read low 1.02 | locus YBL061C, strain skt5, active compounds read low 1.03 | locus YBR009C, strain hhf1, active compounds read low 1.01 | locus YBR021W, strain FUR4, active compounds read low 1.04 | locus YBR023C, strain chs3, active compounds read low 1.03 | locus YBR171W, strain sec66, active compounds read low 1.04 | locus YBR229C, strain ROT2, active compounds read low 1.01 | locus YBR231C, strain swc5, active compounds read low 1.01 | locus YBR279W, strain paf1, active compounds read low 1.02 | locus YCL011C, strain gbp2, active compounds read low 1.03 | locus YCL016C, strain dcc1, active compounds read low 1.03 | locus YCL029C, strain bik1, active compounds read low 1.01 | locus YCL061C, strain MRC1, active compounds read low 1.02 | locus YCL069W, strain vba3, active compounds read low 1.03 | locus YCR088W, strain abp1, active compounds read low 1.02 | locus YDL005C, strain med2, active compounds read low 1.03 | locus YDL035C, strain GPR1, active compounds read low 1.03 | locus YDL040C, strain nat1, active compounds read low 1.02 | locus YDL074C, strain BRE1, active compounds read low 0.936 | locus YDL101C, strain DUN1, active compounds read low 0.958 | locus YDL185W, strain tfp1, active compounds read low 0.964 | locus YDL192W, strain arf1, active compounds read low 1.01 | locus YDR001C, strain nth1, active compounds read low 1.03 | locus YDR069C, strain doa4, active compounds read low 1.01 | locus YDR101C, strain arx1, active compounds read low 1.07 | locus YDR137W, strain rgp1, active compounds read low 1.15 | locus YDR150W, strain NUM1, active compounds read low 1 | locus YDR159W, strain sac3, active compounds read low 1.05 | locus YDR162C, strain NBP2, active compounds read low 0.976 | locus YDR195W, strain ref2 1.02 | locus YDR297W, strain sur2, active compounds read low 1.02 | locus YDR318W, strain mcm21, active compounds read low 0.98 | locus YDR334W, strain swr1, active compounds read low 1.03 | locus YDR335W, strain msn5, active compounds read low 1.01 | locus YDR388W, active compounds read low 0.978 | locus YDR392W, strain spt3, active compounds read low 1.03 | locus YDR502C, strain sam2, active compounds read low 0.996 | locus YEL003W, strain gim4, active compounds read low 1.02 | locus YEL037C, strain rad23, active compounds read low 1.02 | locus YEL061C, strain CIN8 (second series), active compounds read low 1.04 | locus YER015W, strain faa2, active compounds read low 1.01 | locus YER016W, strain bim1, active compounds read low 1.03 | locus YER110C, active compounds read low 0.996 | locus YER111C, strain swi4, active compounds read low 1.03 | locus YER155C, strain BEM2 (second series), active compounds read low 1.03 | locus YER155C, strain BEM2, active compounds read low 1.04 | locus YER167W, strain BCK2, active compounds read low 1.04 | locus YFR010W, strain ubp6, active compounds read low 1.02 | locus YGL078C, strain dbp3, active compounds read low 0.986 | locus YGL086W, strain mad1, active compounds read low 0.996 | locus YGL167C, strain pmr1, active compounds read low 1.02 | locus YGL173C, strain kem1, active compounds read low 1.03 | locus YGL227W, strain vid30, active compounds read low 1.04 | locus YGL240W, strain doc1, active compounds read low 1.02 | locus YGL248W, strain PDE1, active compounds read low 0.989 | locus YGL253W, strain hxk2, active compounds read low 1.02 | locus YGR078C, strain PAC10, active compounds read low 0.977 | locus YGR135W, strain pre9, active compounds read low 0.945 | locus YGR229C, strain SMI1, active compounds read low 0.968 | locus YGR252W, strain gcn5, active compounds read low 1.06 | locus YHR013C, strain ard1, active compounds read low 1.07 | locus YHR027C, strain rpn1, active compounds read low 1.02 | locus YHR030C, strain SLT2, active compounds read low 0.995 | locus YHR079C, strain IRE1 (second series), active compounds read low 0.993 | locus YHR079C, strain IRE1, active compounds read low 0.992 | locus YHR094C, strain hxt1, active compounds read low 1 | locus YHR129C, strain ARP1, active compounds read low 0.98 | locus YHR142W, strain chs7, active compounds read low 1.05 | locus YHR200W, strain rpn10, active compounds read low 1.01 | locus YIL066C, strain RNR3, active compounds read low 1.03 | locus YIL073C, strain SPO22, active compounds read low 0.964 | locus YIL125W, strain kgd1, active compounds read low 1.01 | locus YIR030C, strain dcg1, active compounds read low 1 | locus YJL092W, strain hpr5, active compounds read low 1.03 | locus YJL095W, strain BCK1 (second series), active compounds read low 1.02 | locus YJL095W, strain BCK1, active compounds read low 0.88 and 0.999 | locus YJL115W, strain asf1, active compounds read low 1.04 | locus YJL129C, strain trk1, active compounds read low 1.09 | locus YJL134W, strain LCB3, active compounds read low 1.01 | locus YJL154C, strain vps35, active compounds read low 1.03 | locus YJL164C, strain tpk1, active compounds read low 1.03 | locus YJL166W, strain qcr8, active compounds read low 1.02 | locus YJL168C, strain set2, active compounds read low 0.983 | locus YJL187C, strain SWE1 (second series), active compounds read low 0.922
